Source: PubChem BioAssay AID652189 (Johns Hopkins Ion Channel Center, 2013)
In all, about 2,300 compounds went through this assay and about 900 (39%) were called active.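 Rule for the calls: active = mean duplicate percent inhibition, scaled so buffer wells are 0 and the reference blocker 100, over three buffer SD above buffer mean; inactive = the rest.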 The list is a sample of the results.

These compounds were tested against Anoctamin-1 (Mus musculus) (UniProt Q8BHY3) (assay: TMEM16A chloride channel inhibitors, confirmation, cell-based, re-confirmation (AID 652189)). Conditions: HEK293 TMEM16A/YFP-H148Q, iodide quench fluorescence, at 10 µM, ionomycin added to raise cell calcium; active compounds read high.
Anoctamin-1 (Mus musculus), sequence (Q8BHY3 whole entry, looked up): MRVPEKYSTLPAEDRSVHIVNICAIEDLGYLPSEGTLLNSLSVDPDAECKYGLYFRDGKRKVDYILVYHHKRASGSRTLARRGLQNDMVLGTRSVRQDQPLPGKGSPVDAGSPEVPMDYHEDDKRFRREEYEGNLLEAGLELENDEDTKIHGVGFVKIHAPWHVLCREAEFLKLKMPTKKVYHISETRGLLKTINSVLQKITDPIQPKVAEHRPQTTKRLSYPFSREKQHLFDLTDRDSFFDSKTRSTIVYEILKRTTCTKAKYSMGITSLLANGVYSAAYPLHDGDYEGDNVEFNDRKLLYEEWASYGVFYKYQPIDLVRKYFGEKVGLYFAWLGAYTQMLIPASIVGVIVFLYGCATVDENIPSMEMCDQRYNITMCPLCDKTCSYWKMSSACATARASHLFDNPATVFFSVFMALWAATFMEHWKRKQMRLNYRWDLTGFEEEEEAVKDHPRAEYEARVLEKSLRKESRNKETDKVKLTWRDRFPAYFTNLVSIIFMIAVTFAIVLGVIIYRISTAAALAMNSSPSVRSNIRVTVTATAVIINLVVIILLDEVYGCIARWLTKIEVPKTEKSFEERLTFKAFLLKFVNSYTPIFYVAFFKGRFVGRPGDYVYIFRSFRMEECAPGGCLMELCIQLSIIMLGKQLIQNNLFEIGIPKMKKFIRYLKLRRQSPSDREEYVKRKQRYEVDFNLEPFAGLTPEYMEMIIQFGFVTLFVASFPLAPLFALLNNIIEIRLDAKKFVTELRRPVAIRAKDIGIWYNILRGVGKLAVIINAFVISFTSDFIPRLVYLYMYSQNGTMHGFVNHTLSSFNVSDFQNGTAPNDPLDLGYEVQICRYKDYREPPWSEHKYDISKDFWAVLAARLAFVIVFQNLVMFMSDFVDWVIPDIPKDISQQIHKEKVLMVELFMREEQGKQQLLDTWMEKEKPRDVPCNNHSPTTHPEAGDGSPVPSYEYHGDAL

Structure (SMILES) | inhibition
N#Cc1nc(N)nc(N(c2ccccc2)c2ccccc2)n1 | inactive
O=C(CSCc1ccc(Cl)cc1)N1CCN(Cc2ccc3c(c2)OCO3)CC1 | 20% (active)
CC(NC(=O)c1ccco1)C(=O)Nc1nc(-c2ccccn2)cs1 (configuration not stated) | inactive
O=C(COC(=O)CCc1c[nH]c(=O)[nH]1)Nc1ccccc1Cl | inactive
CCOC(=O)C(Sc1ncc(C#N)c(N)n1)C(C)C (configuration not stated) | inactive
Cc1ccc2c(c1)N(CC(=O)N1CCCc3ccccc31)C(=O)C(C)O2 (configuration not stated) | inactive
Cc1ccc(F)cc1NC(=O)Cc1nn(C)c(=O)c2ccccc12 | 34.5% (active)
Cc1ccc(C)c(N2CCN(C(=O)CCCCn3c(=O)[nH]c4ccccc4c3=O)CC2)c1 | inactive
O=C(Nc1ccccc1)c1ccccc1NC(=O)C(F)(F)F | 26.5% (active)
CCC(=O)Nc1ccc2nc(C)n(Cc3ccccc3Cl)c(=O)c2c1 | inactive
N#Cc1nc(COc2ccc(-c3ccccc3)cc2)oc1NCc1cccnc1 | inactive
CCCCCc1ccc(-c2ccc(C(=O)O)cc2)nc1 | inactive
COc1ccc(-c2nc(CCNC(=O)c3ccc(Br)o3)cs2)cc1 | inactive
COc1ccc(C(=O)NC2CCCc3c2cnn3-c2cccc(C)c2C)c(OC)n1 (configuration not stated) | 65.5% (active)
CCOC(=O)C1=C(CN2CCc3ccccc32)NC(=O)NC1c1cccc([N+](=O)[O-])c1 (configuration not stated) | inactive
O=C(CNCCC1=CCCCC1)Nc1ccccc1N1CCCCCC1 | 19.5% (active)
Cc1nc2ccccc2cc1OCc1ccc(F)cc1 | 22.5% (active)
C=CCn1c(SCC(=O)Nc2nc3ccccc3s2)nnc1-c1ccccc1O | 30.5% (active)
Cc1noc(C)c1COC(=O)c1cc2ccccc2cc1O | inactive
Cc1ccc(N2C(=O)S/C(=C/c3cn(C)c4ccccc34)C2=O)cc1 | inactive
CCn1nccc1C(=O)Nc1ccc(S(=O)(=O)NC23CC4CC(CC(C4)C2)C3)cc1 | inactive
Cc1cc(C)cc(NS(=O)(=O)c2ccc(Oc3ncc(C(F)(F)F)cc3Cl)cc2)c1 | inactive
Cc1ccc2c(c1)N(S(=O)(=O)c1cc(-c3cc(C)no3)ccc1C)CCO2 | 42.5% (active)

Structure (SMILES) | inhibition
O=C(NCCc1ccc2c(c1)OCCO2)c1cc2ccccc2o1 | 21% (active)
COc1ccc(OCC(=O)NCCc2ccc(S(N)(=O)=O)cc2)cc1 | inactive
CCOC(=O)c1cccc(NC(=O)CCn2nnc3ccccc32)c1 | inactive
CN(C)c1cc[n+](Cc2ccccc2)cc1 | inactive
Cn1c(CCN2CCCCCC2)nc2cc(NC(=O)Nc3ccccc3)ccc21 | inactive
CCCOc1ccc(Cc2c(Cl)nc(SC)nc2NC)cc1 | 44.5% (active)
COc1ccc(CCC(=O)c2ccc(OC)cc2)cc1 | inactive
CSc1nsc(NC(=O)Nc2ccccc2)n1 | 45% (active)
Cc1ccc(C)c(N2CCN(S(=O)(=O)c3ccc4c(c3)oc(=O)n4C)CC2)c1 | inactive
CCc1cc2c(N3CCN(c4nnc(CC)s4)CC3)ncnc2s1 | 40% (active)
Cc1ccc(NC(=O)CN(C)CC(=O)Nc2cccc(F)c2)cc1[N+](=O)[O-] | 24.5% (active)
Fc1ccc(CSc2nnc(-c3cc4c(s3)-c3ccccc3CC4)o2)cc1 | inactive
COc1ccc(NC(=O)C2=CC(c3ccc(OC)c(OC)c3)=NS(=O)(=O)N2C)cc1 | 27% (active)
CCCc1cc(=S)n2c([nH]c3ccccc32)c1C#N | 35.5% (active)
CCN(CC)S(=O)(=O)c1ccc(N(C)Cc2ccc(C(F)(F)F)cc2)nc1 | 22% (active)
O=c1cc(C(F)(F)F)[nH]c(=O)n1C1CCCCC1 | inactive
Cn1c(CN2CCOCC2)nc2cc(NC(=O)c3ccc(Cl)cc3)ccc21 | 20% (active)
S=C(NCc1ccc(Cl)cc1)NC12CC3CC(CC(C3)C1)C2 | 46% (active)
C=CCSc1nsc(NC(=O)Nc2cccc(C(C)=O)c2)n1 | 53% (active)
COc1ccc(S(=O)(=O)NCCCCOc2ccc(Cl)cc2)cc1 | 23.5% (active)
Cc1cc(C=O)c(C)n1-c1ccc(NC2CCCCC2)c([N+](=O)[O-])c1 | 23.5% (active)
O=S1(=O)CCN(Cc2ccccc2Cl)CC1 | inactive
Cc1nc(SCC(=O)N2CCc3ccccc3C2)c2c(C)c(C)sc2n1 | inactive

Structure (SMILES) | inhibition
Cc1[nH]n(-c2cccc(Cl)c2)c(=O)c1-c1ccc(Cl)cc1 | 24% (active)
CC1=NN(c2cccc(Cl)c2)C(=O)C12CC(C)=C(C)CS2 (configuration not stated) | inactive
CCCC(=O)Nc1ccccc1N1CCN(C(=O)c2ccccc2)CC1 | inactive
S=C(NCC1CCCO1)N1CCN(c2ccc(Cl)c(Cl)c2)CC1 (configuration not stated) | 21% (active)
Cc1ccc(N)cc1-n1c(C)ccc1C | inactive
Fc1ccc2[nH]c3c(N4CCSCC4)ncnc3c2c1 | 41.5% (active)
N#CC1=C(SCc2ccccc2)NC(=O)C(C#N)C12CCCC2 (configuration not stated) | 17.5% (active)
CSc1nnc2c(n1)OC(c1ccsc1)N(C(C)=O)c1ccccc1-2 (configuration not stated) | inactive
CSc1cccc(NC(=S)N(C(C)C)C(C)c2ccccn2)c1 (configuration not stated) | inactive
O=C(Nc1nc(-c2ccc3c(c2)OCO3)cs1)c1ccncc1 | inactive
S=C(NCc1cccs1)Nc1ccc(Cl)cc1 | inactive
CN1c2ccc(C=O)c3c(C=O)ccc(c23)N(C)C1(C)C | inactive
COc1ccc(CN(C)C(=O)CC(c2ccccc2)c2ccccc2)cc1 | inactive
CC(C)(C)C(=O)/C(C#N)=C/c1ccc(O)cc1 | 23% (active)
Cc1cccc(-n2c(SCC(N)=O)nc3c(c2=O)C2(CCCCC2)Cc2ccccc2-3)c1 | 22% (active)
O=C(NC(=S)Nc1ccccc1C(=O)O)c1ccc(-c2ccc(Br)cc2)o1 | inactive
COC(=O)c1ccc(COC(=O)c2c(C)nn(Cc3ccccc3Cl)c2Cl)o1 | 16% (active)
Cc1nc(C)c(-c2csc(NCCc3ccccc3)n2)s1 | 36% (active)
Cc1ccc(-n2[nH]c(C)c(/C=N/N3C(=O)c4cccc5cccc(c45)C3=O)c2=O)cc1 | inactive
Cc1ccc(-n2ncc3c(N4CCN(c5ccc(F)cc5)CC4)ncnc32)c(C)c1 | 28.5% (active)
CC(=O)c1cc(CN2CCC(C(=O)Nc3cccc(-c4cscn4)c3)CC2)cs1 | 21.5% (active)
